Assay results taken from PubChem BioAssay AID2058 (Sanford-Burnham Center for Chemical Genomics, 2009).
The campaign covered roughly 290,000 compounds. About 150 (0.052%) were called active. Shown is part of a subset that was picked to be rich in actives. Potency and affinity values are given separately. A number with no mark means an inactive call.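 How the source made its calls: active means inhibition of at least 50% with at least 30 cells and total cytoplasm GFP at most 10,000,000; inconclusive means under 30 cells or total GFP of 10,000,000 plus; inactive means the rest.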

These molecules were tested against G-protein coupled receptor 35 (Homo sapiens) (UniProt Q9HC97) (assay: GPR35 antagonists blocking zaprinast-driven arrestin recruitment, primary screen, imaging, U2OS, beta-arrestin-GFP, zaprinast agonist (AID 2058)). Conditions: U2OS GPR35 beta-arrestin-GFP translocation imaging, zaprinast antagonism; at 10 µM; stronger effect = higher value.
Chain of G-protein coupled receptor 35 (Homo sapiens) (Q9HC97 whole entry, looked up): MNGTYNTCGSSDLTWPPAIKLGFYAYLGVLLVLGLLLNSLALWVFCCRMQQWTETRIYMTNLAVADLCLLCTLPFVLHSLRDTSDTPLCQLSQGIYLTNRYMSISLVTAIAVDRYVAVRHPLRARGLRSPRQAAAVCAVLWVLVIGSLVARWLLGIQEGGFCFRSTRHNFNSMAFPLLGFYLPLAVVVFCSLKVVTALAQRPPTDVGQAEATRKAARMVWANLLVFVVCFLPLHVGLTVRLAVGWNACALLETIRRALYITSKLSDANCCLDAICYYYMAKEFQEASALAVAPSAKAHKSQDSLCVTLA

Compound	inhibition
CSc1ccc(C2c3[nH]c4ccccc4c3CCN2C(=O)c2ccnn2C)cc1 (stereo not given)	-11.7%
CSc1nc2ccccc2cc1/C=C(\C#N)c1ccccc1	3.1%
COc1ccc(-c2nnn(CC(=O)N(CCCO)C(C(=O)NC3CCCC3)c3ccc(F)cc3)n2)cc1 (stereo not given)	4%
N#C/C(=C/c1ccc(N2CCCCCC2)o1)c1cccc(F)c1	104% (active)
Cc1oc(-c2ccc(Cl)cc2)nc1CS(=O)CC(=O)NCCCN(C)C1CCCCC1 (stereo not given)	-9.6%
O=C(COc1ccc(S(=O)(=O)N2CCCC2)cc1Cl)N1CCN(c2ccccc2)CC1	-0.4%
COc1ccc(CC(=O)OCC(=O)NC(=O)NC2CCCCC2)cc1	6.4%
N#C/C(=C\c1ccc(N2CCOCC2)o1)c1ccccc1	19.5%
CC1Sc2ccc(S(=O)(=O)CCC(=O)NCc3ccc(Cl)cc3)cc2NC1=O (stereo not given)	7.8%
O=C(/C=C/c1cccs1)c1cc(Cl)ccc1O	-8.1%
COc1ccc(NC(=O)c2cc3c([nH]c4ccccc43)c(C)n2)cc1	-5.7%
Cc1oc(=O)c(NC(=O)c2cccc(Cl)c2)cc1C(=O)c1ccccc1	-3%
O=C(Nc1ccc(C2=NCCN2)cc1)c1ccc(C(=O)Nc2ccc(C3=NCCN3)cc2)c([N+](=O)[O-])c1	-3.6%
O=C(O)c1ccc(Nc2cc(Cl)c3nonc3c2[N+](=O)[O-])cc1	8.7%
CN(C)c1ccc(/C=C/C(=O)c2cc(Cl)ccc2O)cc1	57.6% (active)
CCC(Oc1ccc2ccccc2c1)C(=O)O (stereo not given)	6.8%
CC[n+]1ccc(/C=C/c2ccc(N(C)C)cc2)c2ccccc21	103% (active)
Cc1ccc(CNC(=O)CSc2nc3ccsc3c(=O)n2Cc2ccc(C(=O)O)cc2)cc1	-4.6%
CC(=O)N(c1ccccc1)C1CCCC1	-22.8%
CCC(NC(=S)NC1CCCCC1)c1ccccc1 (stereo not given)	-4.4%
CCN1CCN(C(=O)c2ccccc2NC(=O)c2ccc(Cl)cc2)CC1	1%
CN(C)/C=C1\SC(=S)N(c2ccc(F)cc2)C1=O	9.5%
Cn1c(SCc2ccc(Br)cc2)nc2c(c1=O)SCC2	-9.1%

Compound	inhibition
CC(=O)NS(=O)(=O)c1ccc(NC(=O)/C=C/c2cn(-c3ccccc3)nc2-c2ccccc2)cc1	-3%
O=C(CCN1C(=O)c2ccncc2C1=O)Nc1ccc(F)cc1	3.7%
CSc1nc(Cl)c(C#N)c(-c2ccc(C)cc2)n1	61.8% (active)
CCc1ccccc1NC(=O)c1cccc(NC(=O)/C=C/c2ccco2)c1	10.4%
Oc1ccc(-c2sc(Nc3ccccc3)n[n+]2-c2ccc(F)cc2)cc1	10.2%
COc1cccc(/C=C(\C#N)c2nc3ccc(C)cc3[nH]2)c1OCC(=O)O	-10.4%
Cc1cc(C)c(NC(=O)NC2CCCCC2)c(C)c1	-0.9%
COc1ccc(/C=C2/S/C(=N/N=C3\CC4CCC3(C)C4(C)C)NC2=O)cc1 (stereo not given)	1.4%
CCOC(=O)c1ccccc1NC(=O)Cn1cnc2c(oc3ccccc32)c1=O	8.3%
Cc1ccc(/C=C2/SC(=S)N(CCC(=O)N3CCN(c4ccccc4)CC3)C2=O)cc1	-11.1%
CC(C)(C)[C@H]1C=C(C(=O)NCc2nc3ccccc3[nH]2)O[C@@H](OCc2ccc(CO)cc2)C1	9.8%
CCOc1ccc(/C=C2/SC(=O)NC2=S)cc1	5.9%
CC(=O)Nc1ccc(-c2nnc(SCc3ccccc3C#N)n2C)cc1	-3.6%
CC(C)c1cc(=O)oc2c3c4c(cc12)CCCN4CCC3	-1.4%
CC1CCN(S(=O)(=O)c2cccc(S(=O)(=O)N3CCCC3)c2)CC1	4.8%
N#CC1=C(N)C(C#N)(C#N)C(c2cccnc2)C2CN(C(=O)OCc3ccccc3)CC=C12 (stereo not given)	8.1%
COc1ccc(/C=C2\Cc3ccccc3C2=O)cc1OC	10.6%
Cc1ccc(C)c(NC(=O)Nc2ccc3c(c2)OCO3)c1	-7.8%
COc1ccc(OCC(O)CNC(=O)Nc2ccccc2)cc1 (stereo not given)	1.5%
O=C(/C=C/c1ccc2ccccc2n1)c1cc(Cl)ccc1O	7.6%
CC(C)(C)C(=O)C[n+]1ccccc1	-9.2%
C/C(=N/NC(=O)CNC(=O)C1COc2ccccc2O1)c1cccc(O)c1 (stereo not given)	0.2%
Brc1ccc(N=C/C=C/C=C/Nc2ccc(Br)cc2)cc1	40.6%

Compound	inhibition
CC(C)(C)NC(=O)CN(C(=O)C(=O)Nc1ccc2c(c1)OCCO2)C1CCCC1	15.5%
CN(C)c1nc(N2CCN(c3ccccc3)CC2)c(C#N)c(=O)o1	16.3%
COc1ccccc1N=Nc1ccc(N)c(C)c1	5.6%
O=C(CSc1nc2cc(Cl)ccc2c(=O)n1Cc1ccco1)Nc1ccc(S(=O)(=O)N2CCOCC2)cc1	-2.6%
CCN(C(=O)Cc1c(C(=O)O)n(C)c2ccccc12)c1cccc(C)c1	6.8%
COC(=O)c1ccc(/C=C(\C#N)C(=O)NC(C)c2ccccc2)cc1 (stereo not given)	-3.1%
COc1ccccc1N1CCN(CCCn2c(=S)[nH]c3ccccc3c2=O)CC1	-1.1%
O=C(Nc1ccc(C2=NCCN2)cc1)c1ccc(Cl)c(C(=O)Nc2ccc(C3=NCCN3)cc2)c1	13.7%
COc1cccc(OC)c1OCc1cc(C2C3CCCC=C3C(C#N)=C(N)C2(C#N)C#N)c(C)cc1C (stereo not given)	7%
O=C(CCN1C(=O)S/C(=C\c2ccc(Cl)cc2)C1=O)Nc1ccc(C(=O)O)cc1	4.2%
COc1cccc(/C=C2/SC(=S)N(CCCC(=O)Nc3ccc(O)cc3)C2=O)c1	24%
COC1CCN(C(=O)c2cc(COc3ccc(-n4cncn4)cc3)on2)CC1	17.9%
O=C(CCN1C(=O)/C(=C/c2ccc(Cl)cc2)SC1=S)Nc1cccc(C(=O)O)c1	1.5%
O=[N+]([O-])c1ccc2[nH]nc(-c3ccccc3)c2c1	-6.7%
CCOC(=O)c1c(-c2ccccc2)csc1NC(=O)/C(C#N)=C/c1ccc(OC)c(OC)c1	-10.8%
CCOc1ccc(/C=N/NC(=O)Cc2csc(Nc3cccc(C(F)(F)F)c3)n2)c(OCC)c1	-0.3%
O=C1Oc2ccccc2C(=O)/C1=C/N1CCN(c2ccccc2F)CC1	-6.9%
Cc1ccc(OCCC(=O)NCCc2ccc(S(N)(=O)=O)cc2)cc1	21.9%
O=c1ccc2cc3c4c(c2o1)CCCN4CCC3	22.1%
COc1ccc(NC(=O)/C(Cl)=C(/Cl)S(=O)Cc2ccc(Cl)cc2)cn1 (stereo not given)	3.1%
O=C(CCCN1C(=O)/C(=C/c2ccco2)SC1=S)Nc1cccc(C(=O)O)c1	5.8%
O=C(CCCN1C(=O)/C(=C\c2ccccc2)SC1=S)Nc1ccc(O)cc1	23.5%
CC(C)c1ccc(C(=O)NC(=S)Nc2ccc3[nH]c(=O)[nH]c3c2)cc1	-6.7%

Compound	inhibition
N#C/C(=C\c1ccc(N2CCOCC2)o1)C(=O)NC1CCCCC1	8.1%
O=C(Nc1ccc(Cl)c(S(=O)(=O)N2CCOCC2)c1)c1ccccc1-c1ccc(C(F)(F)F)cc1	-5.3%
COCCNC(=O)CSc1nc2ccc(N3CCOCC3)cc2c(=O)n1CCc1ccccc1	-7.7%
CCN1CC=C2C(C#N)=C(N)C(C#N)(C#N)[C@H](c3cccc(OC)c3OC)[C@H]2C1	100% (active)
O=C(CCCn1c(=O)[nH]c2cc(Cl)ccc2c1=O)NCCCN1CCCC1	1.1%
N=C1/C(=C\c2ccc(-c3ccc(C(=O)O)cc3)o2)C(=O)N=C2SC=C(c3ccccc3)N12	43%
O=S(=O)(Nc1ccc(N=Nc2ccccc2)cc1)c1ccccc1	-12.2%
COc1cccc(Nc2nc(N)c([N+](=O)[O-])c(N3CCOCC3)n2)c1	0.4%
C#CCOCCOCCOCCNc1nc(N2CCN(C(=O)[C@H]([C@@H](C)CC)n3cc(CCCN=C(N)N)nn3)CC2)nc(N2CCN(C(=O)[C@H](Cc3ccc(O)cc3)n3cc(CCO)nn3)CC2)n1	-6.4%
Cc1ccc(/C(C#N)=C\c2ccc(N3CCOCC3)o2)cc1	27.2%
N#Cc1c(C(F)(F)F)cc(=O)[nH]c1SCC(=O)O	-12%
CC(=O)c1cccc(NC(=O)/C(=C\c2ccco2)NC(=O)c2ccco2)c1	-5.7%
Cn1c(=O)cc(OCC(=O)NCCc2ccc(Cl)cc2)c2ccccc21	13.1%
Cc1ccc(Cn2ncc3c(N4CCN(Cc5ccc(Cl)cc5)CC4)ncnc32)cc1	11.6%
COc1ccc(/C=N/n2cnc3c([nH]c4ccc(C)cc43)c2=O)cc1CN1CCCC1	1.2%
O=C(Nc1ccc(N2CCOCC2)cc1)c1ccc([N+](=O)[O-])cc1	14.4%
COc1ccc(/C=N/N2C(=O)CN(C(=O)c3ccccc3)C2c2ccc(OC)cc2)cc1 (stereo not given)	1.5%
Cn1c(=O)n(CC(=O)N2CCOCC2)c2ccccc21	-9.9%
CCOC(=O)c1cnn(CCOC(=O)C2CC2)c1NC(=O)C1CC1	-5.8%
O=C(CCN1C(=O)/C(=C/c2cccs2)SC1=S)Nc1ccc(C(=O)O)c(O)c1	-2.6%
Cc1ccc(/C=C(\C#N)C(=O)NC(C)c2ccccc2)o1 (stereo not given)	-5.7%
